Values without a mark were called inactive. Records with an inconclusive call do not appear. The source made the active and inactive calls. Unless noted, calls follow the shape of the dose curve; as a rule, active = well fitted curve in the direction sought with a large enough effect; inconclusive = small, poorly fitted or top-dose-only effect, or another doubt; inactive = no such curve, though single readings can be large; an effect the other way counts as inactive or inconclusive. Some results are limits rather than exact numbers.

Test [1] has as its target Ubiquitin carboxyl-terminal hydrolase 1 (Homo sapiens) (UniProt O94782). The test can be described thus: Inhibitors of USP1/UAF1: Pilot qHTS (AID 504865).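 Also: rhodamine fluorescence freed from ubiquitin-rhodamine substrate followed over time; top concentration of the series differs between compounds; % is scaled to controls: 0 for no effect and ±100 for the full control effect; nearly all actives have a fitted effect of over 35% in size.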 The method, boiled down:
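1nM USP1/UAF1 + cpd, 15 min RT; start w/ Ub-Rho 150nM final; kinetic FL 480/540 nm, 6 reads q60 s. Buffer 50mM HEPES pH 7.8, 0.5mM EDTA, 1mM TCEP, 0.01% Tween-20, 0.1 mg/ml BSA.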
Background: qHTS replaces the single test concentration by a dilution series.

Test [2] is described as follows: Viability counterscreen for antagonist of constitutive androstane receptor (CAR) against the NCATS DSHEA and TCM libraries (AID 1794837).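 Also: compound exposure lasted 24 h before viability reading; 0% is about no effect.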 In outline:
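Cell viability, CellTiter-Fluor, Ex/Em 405/540 nm, 1 h at 37C. HepG2-CYP2B6-hCAR, 2,500 cells/well; cpds + CITCO 48 uM final (antagonist mode), 24 h, 37C/5% CO2.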

The nature of test [3]: Viability counterscreen for agonist of constitutive androstane receptor (CAR) against the NCATS DSHEA and TCM libraries (AID 1794838). Also: 0% is about no effect. In outline: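 Viability by CellTiter-Fluor fluorescence, 405/540 nm, after 1 h at 37C. HepG2-CYP2B6-hCAR cells were exposed 24 h to test substances in presence of 0.75 uM PK11195 (final).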
For orientation: A counterscreen serves to expose hits that act by an unwanted route or on another target.

Test [4] concerns the target Nuclear receptor subfamily 1 group I member 3 (Homo sapiens) (UniProt Q14994). Kind of test: Primary qHTS for agonist of constitutive androstane receptor (CAR) against the NCATS DSHEA and TCM libraries (AID 1794839).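 Also: HepG2 cells expressing human CAR with a CYP2B6 reporter plus PK11195 antagonist; 0% is about no effect.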 The method, boiled down: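 Luminescence from ONE-Glo luciferase was the agonist read-out in HepG2-CYP2B6-hCAR cells exposed 24 h to test substances. Wells also held the CAR antagonist PK11195 at 0.75 µM final. Viability was by CellTiter-Fluor fluorescence.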

Test [5] can be described thus: HepG2 viability counterscreen (readout 2: ATP content) against the NCATS DSHEA and TCM libraries (AID 1794840). Also: 0% is about no effect. The method, boiled down:
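1,000 HepG2 cells/well, 4 h attach; compounds ~24 h, 37C/5% CO2. Readout 1: GF-AFC 25 uM final, 30 min, fluorescence 380/510 nm. Readout 2: CellTiter-Glo, 30 min RT, luminescence.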

The target in test [6] is Cytochrome P450 3A4 (Homo sapiens) (UniProt P08684). The test can be described thus: qHTS for inhibitors of CYP3A4 against the NCATS DSHEA and TCM libraries (AID 1919971).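 Also: % is scaled to controls: 0 for no effect and ±100 for the full control effect; inhibition lowers luminescence from luciferin made by CYP3A4.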 The method, boiled down: (§1)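 Luminescent P450-Glo format: compounds preincubated 15 min with enzyme and luciferin substrate, reaction run 30-45 min after NADPH regeneration solution. Intraplate controls: ketoconazole for CYP3A4 and CYP2C19, sulfaphenazole for CYP2C9.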
Cytochrome P450 3A4 (Homo sapiens), sequence (P08684 whole entry, looked up): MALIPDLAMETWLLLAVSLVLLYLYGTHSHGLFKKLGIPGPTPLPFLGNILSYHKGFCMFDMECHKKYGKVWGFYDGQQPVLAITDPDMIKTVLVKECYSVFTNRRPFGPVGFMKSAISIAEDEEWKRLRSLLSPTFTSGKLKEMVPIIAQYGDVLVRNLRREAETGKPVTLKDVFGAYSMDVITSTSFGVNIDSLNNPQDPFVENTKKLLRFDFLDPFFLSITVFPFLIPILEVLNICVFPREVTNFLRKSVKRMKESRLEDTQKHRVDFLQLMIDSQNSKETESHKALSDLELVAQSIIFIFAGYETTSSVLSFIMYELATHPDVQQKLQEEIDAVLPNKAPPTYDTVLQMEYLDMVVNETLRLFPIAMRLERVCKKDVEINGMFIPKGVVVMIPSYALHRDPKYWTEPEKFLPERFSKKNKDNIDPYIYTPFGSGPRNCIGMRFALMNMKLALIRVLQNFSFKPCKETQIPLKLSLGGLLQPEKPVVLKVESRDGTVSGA

In test [7] the target is Cytochrome P450 2D6 (Homo sapiens) (UniProt P10635). Kind of test: qHTS for inhibitors of CYP2D6 against the NCATS DSHEA and TCM libraries (AID 1919972). Also: % is scaled to controls: 0 for no effect and ±100 for the full control effect. In outline:
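Luminescent P450-Glo read-out of CYP2D6 turnover of a luciferin substrate after NADPH-driven reaction of 30-45 min at room temperature. Compounds were first preincubated 15 min with enzyme at titrated concentrations; quinidine was the intraplate control.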

In test [8] the target is Cytochrome P450 2C9 (Homo sapiens) (UniProt P11712). Kind of test: qHTS for inhibitors of CYP2C9 against the NCATS DSHEA and TCM libraries (AID 1919973).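 Also: luminogenic pro-luciferin CYP2C9 substrate turned into luciferin with NADPH regeneration; % is scaled to controls: 0 for no effect and ±100 for the full control effect.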 In outline: as §1
Cytochrome P450 2C9 (Homo sapiens), sequence (P11712 whole entry, looked up): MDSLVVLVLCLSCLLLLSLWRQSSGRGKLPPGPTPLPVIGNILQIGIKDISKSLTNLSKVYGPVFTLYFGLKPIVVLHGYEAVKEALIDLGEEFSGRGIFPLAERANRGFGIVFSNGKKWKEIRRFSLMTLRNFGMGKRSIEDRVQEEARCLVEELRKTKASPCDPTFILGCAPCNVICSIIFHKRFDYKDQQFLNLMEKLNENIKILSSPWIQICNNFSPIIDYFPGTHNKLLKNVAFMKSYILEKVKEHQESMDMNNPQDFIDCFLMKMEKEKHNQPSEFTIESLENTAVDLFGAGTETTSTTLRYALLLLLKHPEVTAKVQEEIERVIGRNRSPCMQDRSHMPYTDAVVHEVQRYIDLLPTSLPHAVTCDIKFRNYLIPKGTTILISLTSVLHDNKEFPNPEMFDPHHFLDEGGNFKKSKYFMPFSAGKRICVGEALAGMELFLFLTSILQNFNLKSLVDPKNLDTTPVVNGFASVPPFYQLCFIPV
The target in test [9] is Cytochrome P450 2C19 (Homo sapiens) (UniProt P33261). The test can be described thus: qHTS for inhibitors of CYP2C19 against the NCATS DSHEA and TCM libraries (AID 1919974).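 Also: luminescence from luciferin released by CYP2C19 oxidation of a pro-luciferin substrate.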 Also: potency is read from the fitted curve at half-maximal effect. In outline:
as §1

Test [10] can be described thus: KB-3-1 P-gp reporter qHTS against the NCATS DSHEA and TCM libraries (AID 1919975). Also: 0% is about no effect. The method, boiled down:
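CellTiter-Glo luminescence viability readout; KB-3-1 parental cells, 500/well, attached ~4 h, then compound for ~72 h, 37C, 5% CO2. Bortezomib intraplate control.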

Test [11] concerns the target Cytochrome P450 1A2 (Homo sapiens) (UniProt P05177). The test can be described thus: qHTS for inhibitors of CYPIA2 against the NCATS DSHEA and TCM libraries (AID 1919976).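 Also: light from luciferin formed by CYP1A2 from a pro-luciferin substrate; % is scaled to controls: 0 for no effect and ±100 for the full control effect.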 In outline: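 Human CYP1A2 with pro-luciferin substrate (typically 100 mM KPO4), 15 min preincubation with compound, then 1x NADPH regeneration for 30-45 min at room temperature in the dark. Luciferin quantified by luciferase luminescence; furafylline intraplate control.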

The nature of test [12]: qHTS Counterscreen for compound interference against the NCATS DSHEA and TCM libraries (AID 1919978).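 Also: compounds preincubated with 1 µM D-luciferin or buffer before detection reagent; % of control where 0% means no effect.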 The conditions noted are these: firefly luciferase detection reagent interference, luminescence. In outline:
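Luminescence counterscreen for detection-kit interference: compounds at 19.5 nM–39.8 uM final, 15 min RT with 1 uM D-luciferin or buffer only; detection reagent added, 30 min RT, then read.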

The target in test [13] is Nuclear receptor subfamily 1 group I member 2 (Homo sapiens) (UniProt O75469). Kind of test: Dual reporter qHTS for agonist of Pregnane X Receptor (hPXR) against the NCATS DSHEA and TCM libraries: Luminescence readout (AID 1920059). Also: 0% is about no effect. In outline:
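Luminescent PXR reporter read (ONE-Glo) after a CellTiter-Fluor viability read, following 24 h, 37C treatment of HepG2 cells stably carrying hPXR-Luc.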

Test [14] has the same target. The test can be described thus: Dual reporter qHTS for antagonist of Pregnane X Receptor (hPXR) against the NCATS DSHEA and TCM libraries: Luminescence Readout (AID 1920060). Also: 0% is about no effect. The method, boiled down:
(§2)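 Rifampicin-stimulated (2 uM final) hPXR-luciferase HepG2 cells were treated for 24 h with DSNP/TCM substances. Viability came from CellTiter-Fluor fluorescence, reporter activity from ONE-Glo luminescence.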

Test [15] is described as follows: Dual reporter qHTS for antagonist of Pregnane X Receptor (hPXR) against the NCATS DSHEA and TCM libraries: Fluorescence Readout (AID 1920061). Also: 0% is about no effect. The method, boiled down: as §2
A short description of test [16]: AP1 Signaling Pathway (AID 357; active = well fitted curve in either direction with a large enough effect, not every such curve was filed as active;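 also: ME-180 reporter cells stimulated with EGF at its EC50 level; % is scaled to controls: 0 for no effect and ±100 for the full control effect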). The conditions noted are these: ME-180 (cervical carcinoma) AP-1-bla reporter, EGF-induced, beta-lactamase ratio, 5 h; at 7.69 µM (top of the series) unless noted. In outline:
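Modulation of EGF-driven AP-1 transcription was assessed with a beta-lactamase reporter in ME-180 cells. Compound and EC50 EGF were co-incubated 5 hours at 37 °C before 2.5-hour CCF4 loading at room temperature and dual-emission reading.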

Test [17] is described as follows: NFAT Signaling Pathway (AID 444; active = well fitted curve in either direction with a large enough effect, not every such curve was filed as active). The note with it: Jurkat NFAT-bla M1, carbachol, beta-lactamase ratio, 5 h; at 7.69 µM (top of the series) unless noted. In outline:
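Read-out: CCF4 FRET ratio (460 nm/530 nm) after 1 h RT dye loading, used for %activity and AC50 from titration series. Cells: Jurkat NFAT-β-lactamase/M1 line, treated with compound plus 1 uM carbachol for 5 h, 37 °C.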

Test [18] deals with Glucocorticoid receptor (Homo sapiens) (UniProt P04150). The test can be described thus: GR-GFP Redistribution (AID 450;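 active = compounds whose dose series gives a full or clear partial fitted curve of increased nuclear translocation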; also: potency is read from the fitted curve at half-maximal effect). The conditions noted are these: U2OS GR-GFP nuclear translocation, laser cytometry, 2 h.
Glucocorticoid receptor (Homo sapiens), sequence (P04150 whole entry, looked up, the tested form may be a part): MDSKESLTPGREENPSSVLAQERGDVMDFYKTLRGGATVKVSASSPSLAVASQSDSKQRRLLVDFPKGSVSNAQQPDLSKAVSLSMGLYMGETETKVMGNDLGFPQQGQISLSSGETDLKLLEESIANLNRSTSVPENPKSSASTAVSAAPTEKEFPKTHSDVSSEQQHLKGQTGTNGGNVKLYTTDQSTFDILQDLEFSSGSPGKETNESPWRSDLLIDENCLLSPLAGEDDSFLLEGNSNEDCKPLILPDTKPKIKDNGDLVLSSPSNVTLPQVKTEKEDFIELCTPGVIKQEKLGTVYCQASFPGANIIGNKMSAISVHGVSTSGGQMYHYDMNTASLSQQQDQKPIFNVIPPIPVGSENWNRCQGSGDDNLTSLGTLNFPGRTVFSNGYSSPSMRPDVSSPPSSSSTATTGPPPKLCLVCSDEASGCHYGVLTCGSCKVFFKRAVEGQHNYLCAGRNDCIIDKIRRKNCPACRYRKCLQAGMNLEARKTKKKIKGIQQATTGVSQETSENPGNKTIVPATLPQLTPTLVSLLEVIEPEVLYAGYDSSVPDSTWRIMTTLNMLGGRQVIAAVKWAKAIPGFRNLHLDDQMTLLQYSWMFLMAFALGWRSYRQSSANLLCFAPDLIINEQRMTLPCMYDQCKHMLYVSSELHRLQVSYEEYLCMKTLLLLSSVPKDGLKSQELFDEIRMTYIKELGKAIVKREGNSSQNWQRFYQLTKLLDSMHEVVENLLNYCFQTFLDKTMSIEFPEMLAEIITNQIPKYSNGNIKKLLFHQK
Test [19] has the same target. The test can be described thus: GR-EFC Redistribution (AID 451; calls by dose curve; also: potency is read from the fitted curve at half-maximal effect). The note with it: CHO-K1 GR-EFC translocation, beta-gal luminescence, 2 h. In outline: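 Translocation of GR-ED fusion to nuclear EA restores b-gal, read by luminescence after 1 h room-temperature detection. Engineered CHO-K1 biosensor cells, 1,000/well, exposed 2 h at 37 C to titrations up to 46 uM final.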

Test [20] deals with Mitogen-activated protein kinase 10 (Mus musculus) (UniProt Q61831). Kind of test: JNK3 AlphaScreen Assay (AID 530; active = well fitted curve in either direction with a large enough effect, not every such curve was filed as active). The method, boiled down: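 Compound titrations were preincubated 15 minutes at room temperature with substrate, antibody and pre-activated JNK3-containing HepG2 lysate. Reactions were started with 10 uM ATP and stopped with EDTA-containing bead buffer for AlphaScreen detection.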
On the technique in general: Bead proximity is the source of the signal in Alpha formats.

Ubiquitin carboxyl-terminal hydrolase 1 (Homo sapiens), sequence (O94782 whole entry, looked up): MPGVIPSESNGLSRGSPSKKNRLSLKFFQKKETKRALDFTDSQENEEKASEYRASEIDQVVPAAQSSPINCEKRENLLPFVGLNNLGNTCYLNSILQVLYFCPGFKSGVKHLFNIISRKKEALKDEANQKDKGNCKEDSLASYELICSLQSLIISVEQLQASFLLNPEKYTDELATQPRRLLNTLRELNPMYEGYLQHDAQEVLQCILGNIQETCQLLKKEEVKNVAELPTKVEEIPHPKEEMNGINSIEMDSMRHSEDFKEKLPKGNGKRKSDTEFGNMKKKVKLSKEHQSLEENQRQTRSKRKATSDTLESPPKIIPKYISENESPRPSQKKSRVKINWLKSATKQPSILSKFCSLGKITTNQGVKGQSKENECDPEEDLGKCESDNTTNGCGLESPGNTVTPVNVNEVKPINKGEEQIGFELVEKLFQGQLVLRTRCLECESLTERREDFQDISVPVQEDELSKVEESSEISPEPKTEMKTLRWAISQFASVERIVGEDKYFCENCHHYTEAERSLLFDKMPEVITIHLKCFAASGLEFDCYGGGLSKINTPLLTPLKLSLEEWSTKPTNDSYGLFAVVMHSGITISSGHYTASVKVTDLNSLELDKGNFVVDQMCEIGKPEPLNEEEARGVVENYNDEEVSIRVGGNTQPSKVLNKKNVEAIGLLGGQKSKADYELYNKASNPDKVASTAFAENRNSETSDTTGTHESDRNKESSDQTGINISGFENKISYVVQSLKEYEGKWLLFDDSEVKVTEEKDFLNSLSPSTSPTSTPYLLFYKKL
Cytochrome P450 1A2 (Homo sapiens), sequence (P05177 whole entry, looked up): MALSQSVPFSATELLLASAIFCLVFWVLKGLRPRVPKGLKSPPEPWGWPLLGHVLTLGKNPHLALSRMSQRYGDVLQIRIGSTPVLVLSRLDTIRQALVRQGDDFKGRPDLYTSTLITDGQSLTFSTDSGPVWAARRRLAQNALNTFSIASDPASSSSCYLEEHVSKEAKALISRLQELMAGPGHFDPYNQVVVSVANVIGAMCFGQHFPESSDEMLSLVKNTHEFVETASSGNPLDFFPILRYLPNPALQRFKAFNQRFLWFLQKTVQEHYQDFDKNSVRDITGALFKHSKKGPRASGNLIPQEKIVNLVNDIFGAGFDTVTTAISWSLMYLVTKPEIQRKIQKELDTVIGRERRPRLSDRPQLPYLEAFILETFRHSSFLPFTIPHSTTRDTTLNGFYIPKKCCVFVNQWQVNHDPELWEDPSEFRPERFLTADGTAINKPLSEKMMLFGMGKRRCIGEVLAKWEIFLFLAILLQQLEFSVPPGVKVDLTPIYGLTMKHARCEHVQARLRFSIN
Cytochrome P450 2D6 (Homo sapiens), sequence (P10635 whole entry, looked up): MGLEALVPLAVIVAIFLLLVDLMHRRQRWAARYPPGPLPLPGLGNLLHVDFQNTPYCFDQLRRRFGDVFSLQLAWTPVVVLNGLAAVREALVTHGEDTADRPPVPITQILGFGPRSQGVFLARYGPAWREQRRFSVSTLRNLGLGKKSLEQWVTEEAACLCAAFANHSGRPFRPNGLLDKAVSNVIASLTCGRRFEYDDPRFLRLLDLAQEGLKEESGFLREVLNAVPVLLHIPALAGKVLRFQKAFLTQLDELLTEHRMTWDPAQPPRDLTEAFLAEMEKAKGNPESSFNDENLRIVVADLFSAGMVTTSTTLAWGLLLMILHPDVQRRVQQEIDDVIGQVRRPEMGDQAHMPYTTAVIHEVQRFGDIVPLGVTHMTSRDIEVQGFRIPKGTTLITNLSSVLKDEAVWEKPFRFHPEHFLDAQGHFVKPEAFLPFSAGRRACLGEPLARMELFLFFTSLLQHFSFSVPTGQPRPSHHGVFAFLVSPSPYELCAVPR
Nuclear receptor subfamily 1 group I member 3 (Homo sapiens), sequence (Q14994 whole entry, looked up): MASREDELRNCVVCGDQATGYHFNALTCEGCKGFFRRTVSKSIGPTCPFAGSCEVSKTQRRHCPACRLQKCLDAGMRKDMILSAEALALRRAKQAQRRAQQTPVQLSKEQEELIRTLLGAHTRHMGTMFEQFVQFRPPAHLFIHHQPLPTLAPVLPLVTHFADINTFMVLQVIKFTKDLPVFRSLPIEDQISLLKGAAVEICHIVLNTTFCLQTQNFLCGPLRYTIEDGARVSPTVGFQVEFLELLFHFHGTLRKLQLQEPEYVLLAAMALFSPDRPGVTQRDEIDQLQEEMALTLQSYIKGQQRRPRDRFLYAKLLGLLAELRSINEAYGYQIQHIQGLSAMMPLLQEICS
Nuclear receptor subfamily 1 group I member 2 (Homo sapiens), sequence (O75469 whole entry, looked up): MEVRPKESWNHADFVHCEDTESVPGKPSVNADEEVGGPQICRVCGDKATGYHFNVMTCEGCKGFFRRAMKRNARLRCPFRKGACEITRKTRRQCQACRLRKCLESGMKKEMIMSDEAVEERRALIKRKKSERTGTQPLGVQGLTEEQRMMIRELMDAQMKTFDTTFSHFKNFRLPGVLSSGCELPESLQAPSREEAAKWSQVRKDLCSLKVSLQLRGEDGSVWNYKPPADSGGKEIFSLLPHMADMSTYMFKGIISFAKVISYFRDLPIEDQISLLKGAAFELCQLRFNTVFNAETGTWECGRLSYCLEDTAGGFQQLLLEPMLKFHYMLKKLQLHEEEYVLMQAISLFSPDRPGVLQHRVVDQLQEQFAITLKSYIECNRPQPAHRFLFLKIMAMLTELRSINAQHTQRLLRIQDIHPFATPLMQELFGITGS
Cytochrome P450 2C19 (Homo sapiens), sequence (P33261 whole entry, looked up): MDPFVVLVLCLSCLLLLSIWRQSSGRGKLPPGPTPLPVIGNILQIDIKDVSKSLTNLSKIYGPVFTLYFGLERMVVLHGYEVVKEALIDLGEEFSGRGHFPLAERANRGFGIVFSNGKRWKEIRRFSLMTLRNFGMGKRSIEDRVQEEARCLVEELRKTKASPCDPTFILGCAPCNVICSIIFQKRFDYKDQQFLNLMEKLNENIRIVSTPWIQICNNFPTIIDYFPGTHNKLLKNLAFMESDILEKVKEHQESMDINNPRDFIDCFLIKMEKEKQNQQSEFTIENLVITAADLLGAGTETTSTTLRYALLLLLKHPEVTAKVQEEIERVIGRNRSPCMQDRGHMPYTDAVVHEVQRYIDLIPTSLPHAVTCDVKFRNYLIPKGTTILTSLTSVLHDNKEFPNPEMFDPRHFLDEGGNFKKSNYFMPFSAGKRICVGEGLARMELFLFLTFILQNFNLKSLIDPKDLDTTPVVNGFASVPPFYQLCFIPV

On to `CC(=O)OC1CC2CCC1(C)C2(C)C` (centres undefined), for which the Potency entry in [1], in test [4], in [6], in test [7], in test [8] and in test [9] was “inactive” in each case. Moreover, the Potency entry in [11] and in test [13] was “inactive” in each case. The outcome in [2], in [3], in [5], in test [10], in [14] and in test [15] was inactive. Also, the max response in test [12] is 3.9%.
In the case of `OCCc1ccc(O)cc1`, the molecule was classed as inactive in test [2], in test [3], in test [5], in test [10], in [14] and in test [15]. Moreover, the Potency result in test [4], in test [6], in [7], in test [8], in [9] and in test [11] was “inactive” throughout. In addition, the Potency entry in test [13] is “inactive”. Moreover, in test [12], the max response is -3.57%.
As to `CC1=CCC(O)(C(C)C)CC1` (centres undefined), the outcome in test [2], in test [3], in [5], in test [10], in [14] and in test [15] was inactive. The Potency result in [4], in test [6], in [7], in test [8], in test [9] and in test [11] was “inactive” in each case. Further, the Potency entry in [13] is “inactive”. Also, in [12], the max response is 1.58%.
Turning to `COc1ccccc1-c1nc(NC2CC2)c2ccccc2n1`, the activity change, negative = inhibition in [16] is -2.64%; in test [17], -13.9%. Further, the Potency in test [18] and in [19] was above 46 µM each time. In addition, the Potency result in [20] and in [1] was “inactive” throughout.
For `CC(C)=CCCC(C)=CCCC(C)=CCCC=C(C)CCC=C(C)CCC=C(C)C`, the result in test [2], in test [3], in test [5], in [10], in test [14] and in test [15] was inactive. For the same molecule, the Potency result in [4], in test [6], in test [7], in [8], in test [9] and in test [11] was “inactive” in each case. Also, the Potency result in test [13] is “inactive”. Further, the max response in test [12] was -1.5%.
Take `O=C(/C=C/c1ccc(O)c(O)c1)O[C@@H]1CC(C(=O)O)=C[C@@H](O)[C@H]1O`: the call in [2], in [3], in test [5], in test [10], in test [14] and in test [15] was inactive. In addition, the Potency result in test [4], in test [6], in [7], in test [8], in test [9] and in test [11] was “inactive” each time. In addition, the Potency result in [13] was “inactive”. For the same molecule, the max response in test [12] is 4.08%.
As for `COc1ccc(C(=O)O)cc1`, the molecule was called inactive in test [2], in test [3], in test [5], in test [10], in test [14] and in test [15]. In addition, the Potency result in test [4], in [6], in test [7], in test [8], in test [9] and in [11] was “inactive” throughout. Also, the Potency entry in test [13] was “inactive”.
`CC(C)=CCC[C@](C)(O[C@@H]1O[C@H](CO)[C@@H](O)[C@H](O)[C@H]1O)[C@H]1CC[C@]2(C)[C@@H]1[C@H](O)C[C@@H]1[C@@]3(C)CC[C@H](O[C@@H]4O[C@H](CO)[C@@H](O)[C@H](O)[C@H]4O[C@@H]4O[C@H](CO)[C@@H](O)[C@H](O)[C@H]4O)C(C)(C)[C@@H]3CC[C@]12C`: the call in test [2], in test [3], in test [5], in test [10], in [14] and in test [15] was inactive. The Potency result in test [4], in test [6], in test [8], in test [9] and in test [13] was “inactive” each time. In addition, in test [12], the max response was 4.23%.
Consider `Cc1ncc(COP(=O)(O)O)c(C)c1O`, for which the activity change, negative = inhibition in [16] was 9.96%; in test [17] it was -4.14%; in test [20] it was 4.19% [at 11.4 µM]. For the same molecule, the Potency was above 46 µM in test [18], above 9.22 µM in test [19] and 7.08 µM (active) in [9]. Moreover, the molecule was called inactive in [2], in test [3], in [5], in test [10], in test [14] and in [15]. Moreover, the Potency entry in test [4], in test [6], in test [7] and in test [13] was “inactive” throughout.
Turning to `COc1ccc2[nH]cc(CCNc3ncncc3-c3cccc(C#N)c3)c2c1`, the values for the activity change, negative = inhibition in [16] and in test [17] were -18.6% and -10.2%, respectively. Further, the Potency in test [18] and in test [19] was above 46 µM in each case. Further, the Potency result in [20] and in test [1] was “inactive” in each case.
As for `O=Cc1ccccc1O`, the outcome in [2], in test [3], in test [5], in test [10], in test [14] and in [15] was inactive. In addition, the Potency entry in [4], in test [6], in [7], in [8], in test [9] and in [11] was “inactive” in each case. In addition, the Potency result in [13] was “inactive”. The max response in test [12] is 1.96%.
Consider `CCCCCCCCCCCCCC(=O)O`, for which the outcome in test [2], in test [3], in test [5], in test [10], in test [14] and in test [15] was inactive. The Potency result in [4], in [6], in test [7], in [9] and in test [13] was “inactive” each time.
Regarding `CCCCCCCC/C=C\CCCCCCCCCCCC(=O)O`, the molecule was called inactive in [2], in [3], in [5], in test [10], in test [14] and in test [15]. Besides, the Potency entry in test [4], in [7] and in [13] was “inactive” throughout. Moreover, the max response in [12] was 1.35%.

These data come from PubChem BioAssay (NCATS).
